Assay outcomes: PubChem, Broad Institute
Casp6 inh: caspase-6 (human) enzyme inhibition. inhibition, % at 12.5 µM. P55212. 350,000 tested, 0.53% active. purified caspase-6, Z-VEID-R110 cleavage fluorescence;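 active = mean inhibition across replicates at least about 35%, with every replicate also reaching that limit, limit read from the data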
Target sequence (P55212 24-179 limits assumed): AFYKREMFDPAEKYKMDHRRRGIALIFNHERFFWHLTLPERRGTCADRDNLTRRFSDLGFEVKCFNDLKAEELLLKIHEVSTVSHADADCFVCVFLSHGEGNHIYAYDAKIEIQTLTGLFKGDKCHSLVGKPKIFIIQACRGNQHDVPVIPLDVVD
Target sequence (P55212 194-293 limits assumed): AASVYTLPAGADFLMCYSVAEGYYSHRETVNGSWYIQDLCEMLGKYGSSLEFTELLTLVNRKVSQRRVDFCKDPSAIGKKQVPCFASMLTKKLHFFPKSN
CDK5 inh: inhibitors of human CDK5/p35 kinase | Q00535+Q15078 | Recombinant CDK5/p35, ADP-Glo luminescence, 60 min | inhibition, % at 10 µM | 330,000 tested, 0.01% active | AID 488839;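 active = highest replicate inhibition of at least 50% and at least 75% of replicates reaching 50%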
ALR H2O2 inh: inhibitors of human sulfhydryl oxidase ALR; P55789; purified ALR, DTT oxidation, H2O2 HRP-luminol luminescence; inhibition, % (test concentration not listed); 290,000 tested, 3.8% active;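 active = mean replicate inhibition above about 79%, with every replicate also reaching it, limit read from the data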
Target sequence (P55789 whole entry, looked up): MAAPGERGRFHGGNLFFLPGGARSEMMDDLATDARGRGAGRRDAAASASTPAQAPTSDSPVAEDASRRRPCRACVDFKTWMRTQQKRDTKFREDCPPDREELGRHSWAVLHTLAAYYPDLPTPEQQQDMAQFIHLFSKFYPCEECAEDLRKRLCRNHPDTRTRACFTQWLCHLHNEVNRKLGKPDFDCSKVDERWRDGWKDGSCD
Mot1-301 SUMO: blocks SUMOylation pathway, rescuing yeast Mot1-301 growth. S. cerevisiae Mot1-301 growth rescue, ATP luminescence, 38.5C; percent above DMSO median, 100 means doubled. growth rescue, % at 18.8 µM. 320,000 tested, 1% active. AID 2716;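 active = every valid replicate shows activation above 250% relative to neutral control wells; inactive = the rest, any valid replicate at or below 250%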
Glyco luc inh: blocks N-linked glycosylation in D54 reporter cells; 360,000 tested, 0.23% active; reporter increase, % at 12.5 µM; AID 588692; D54 ERlucT glycosylation luciferase reporter, 24 h; percent of 100 nM tunicamycin response;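 active = mean luciferase reporter signal, scaled so untreated is 0 and the glycosylation-blocking control 100, at or above a set limit in every replicate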;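 also: luciferase carries N-glycosylation sites so blocking glycosylation raises the light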
NSD2 HMT inh: NSD2 (human) methyltransferase inhibition. 310,000 tested, 0.54% active. inhibition, % at 12.5 µM. NSD2 peptide methylation, AlphaScreen, 120 min. AID 743445. O96028; in the data active = inhibition above about 50%
Yeast Mot1 SUMO: yeast SUMO pathway inhibition in dose response; shares compounds with Mot1-301 SUMO; S. cerevisiae Mot1-301 galactose growth, ATP luminescence, 24 h; -100 = growth of slx-deleted rescue strain; growth activity, percent, % at 42 µM; 2,300 tested, under 10 active;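 active = Signal drops as the depositor expects, and the fitted half-maximal dose is no more than ten times the top valid tested dose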;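 also: more negative values mean stronger growth rescue toward the control strain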
Hits are given with their value. In the library only some 3.9% were active in any assay of this set; here they are far more common.

Screening CCOc1cc(C(=S)N2CCOCC2)ccc1OC(=O)c1ccccc1 returned Casp6 inh inactive, CDK5 inh inactive, ALR H2O2 inh inactive, Mot1-301 SUMO inactive, Glyco luc inh inactive and NSD2 HMT inh inactive.
Screening COc1cccc(-n2ccnc2SCC(=O)Nc2ccccc2)c1 returned CDK5 inh inactive, ALR H2O2 inh inactive, Mot1-301 SUMO inactive, Glyco luc inh inactive and NSD2 HMT inh inactive.
Screening O=C(Nc1ccc(Cl)cc1Cl)c1cccc(N2C(=O)C=CC2=O)c1 returned Casp6 inh inactive, CDK5 inh inactive, ALR H2O2 inh inactive, Mot1-301 SUMO 550, Glyco luc inh inactive and Yeast Mot1 SUMO inactive.
COc1ccccc1/C=C/C(=O)c1c2c(c(C)[nH]c1=O)CCCC2 was read as Casp6 inh inactive, CDK5 inh inactive, ALR H2O2 inh inactive, Mot1-301 SUMO inactive, Glyco luc inh inactive and Yeast Mot1 SUMO inactive.
COc1ccc(NC(=S)NC(=O)C2CCC2)cc1 was read as Casp6 inh inactive, CDK5 inh inactive, ALR H2O2 inh inactive, Mot1-301 SUMO 555, Glyco luc inh inactive, NSD2 HMT inh inactive and Yeast Mot1 SUMO inactive.
`CCOc1ccc(-c2nn(-c3ccccc3)cc2/C=C2\SC(=S)N(Cc3ccco3)C2=O)cc1` gave Casp6 inh inactive, ALR H2O2 inh inactive, Mot1-301 SUMO inactive, Glyco luc inh inactive and NSD2 HMT inh inactive.
`Cc1cccc2nc3ccccc3cc12` gave Casp6 inh inactive, CDK5 inh inactive, ALR H2O2 inh inactive, Mot1-301 SUMO 576.4, Glyco luc inh inactive, NSD2 HMT inh inactive and Yeast Mot1 SUMO inactive.
`CC(C)CCn1c(C(C)O)nc2ccccc21` (configuration not stated) gave CDK5 inh inactive, Mot1-301 SUMO 432.8, Glyco luc inh inactive, NSD2 HMT inh inactive and Yeast Mot1 SUMO inactive.
For COC(=O)C1CCN(S(=O)(=O)Cc2ccccc2)CC1 the results were Casp6 inh inactive, CDK5 inh inactive, ALR H2O2 inh inactive, Mot1-301 SUMO 688.7, Glyco luc inh inactive, NSD2 HMT inh inactive and Yeast Mot1 SUMO inactive.
For COc1cc2cc(C)c3nnc(SCC(=O)Nc4cc(C)on4)n3c2cc1OC the results were Casp6 inh inactive, CDK5 inh inactive, ALR H2O2 inh inactive, Mot1-301 SUMO 421.1, Glyco luc inh inactive, NSD2 HMT inh inactive and Yeast Mot1 SUMO inactive.
For COC(=O)C(N)Cc1ccc(O)cc1 (configuration not stated) the results were CDK5 inh inactive, ALR H2O2 inh inactive, Mot1-301 SUMO inactive, Glyco luc inh inactive and NSD2 HMT inh inactive.
Screening O=C(Cn1nc(C(F)F)cc1C(F)F)NNC(=S)Nc1ccc(F)cc1 returned CDK5 inh inactive, ALR H2O2 inh inactive, Mot1-301 SUMO inactive, Glyco luc inh inactive and NSD2 HMT inh inactive.
`O=C(C[C@H]1C[C@H]2c3cc(NC(=O)CC4CC4)ccc3O[C@H]2[C@@H](CO)O1)NCCc1ccccc1` gave Casp6 inh inactive.
`Cc1ccc2nc3c(cc(C(=O)NCCN4CCOCC4)c(=N)n3CCCN3CCOCC3)c(=O)n2c1` gave CDK5 inh inactive, ALR H2O2 inh inactive, Mot1-301 SUMO 674, Glyco luc inh inactive, NSD2 HMT inh inactive and Yeast Mot1 SUMO inactive.
C=CCn1cc(C(C)=O)c(=O)[nH]c1=O was read as Casp6 inh inactive, CDK5 inh inactive, ALR H2O2 inh inactive, Mot1-301 SUMO 610, Glyco luc inh inactive, NSD2 HMT inh inactive and Yeast Mot1 SUMO inactive.
Screening O=C(Nc1ccccc1)c1ccccc1NC(=O)[C@H]1CCCC[C@H]1C(=O)O returned Casp6 inh inactive, CDK5 inh inactive, ALR H2O2 inh inactive, Mot1-301 SUMO inactive, Glyco luc inh inactive and NSD2 HMT inh inactive.
`Cc1nc(NCCN2CCOCC2)c2nnn(Cc3c(F)cccc3Cl)c2n1` gave CDK5 inh inactive, ALR H2O2 inh inactive, Mot1-301 SUMO 629, Glyco luc inh inactive, NSD2 HMT inh inactive and Yeast Mot1 SUMO inactive.
`OCC1(Cc2cccc(Cl)c2)CCCN(Cc2ccc(F)c(F)c2)C1` (configuration not stated) gave Casp6 inh inactive, CDK5 inh inactive, ALR H2O2 inh inactive, Mot1-301 SUMO 382, Glyco luc inh inactive, NSD2 HMT inh inactive and Yeast Mot1 SUMO inactive.
Screening C[C@@H]1CN([C@@H](C)CO)C(=O)c2cc(NC(=O)Cc3cn(C)c4ccccc34)ccc2O[C@@H]1CN(C)S(=O)(=O)c1cn(C)cn1 returned Casp6 inh inactive.
For CCNC(=S)NNC(=O)c1ccc(=O)n(Cc2ccccc2)c1 the results were Casp6 inh inactive, CDK5 inh inactive, ALR H2O2 inh inactive, Mot1-301 SUMO 833.6, Glyco luc inh inactive, NSD2 HMT inh inactive and Yeast Mot1 SUMO inactive.
Screening CCN(C[C@H]1N[C@H](CO)[C@@H]1c1ccc(-c2ccccc2)cc1)C(=O)COC returned Casp6 inh inactive.
For O=C(C[C@H]1CC[C@H]2[C@@H](COC[C@@H](O)CN2S(=O)(=O)c2ccc(F)cc2)O1)N[C@H]1CCN(Cc2ccccc2)C1 the results were Casp6 inh inactive.
Cc1cccc(Nc2nc(-c3ccncc3)cs2)c1 was read as Casp6 inh inactive, CDK5 inh inactive, ALR H2O2 inh inactive, Mot1-301 SUMO inactive, Glyco luc inh inactive and NSD2 HMT inh inactive.
`NNC(=O)c1ccc(-c2ccccc2F)cc1` gave Casp6 inh inactive, CDK5 inh inactive, ALR H2O2 inh inactive, Mot1-301 SUMO inactive, Glyco luc inh inactive and NSD2 HMT inh inactive.
For Cc1ccc(S(=O)(=O)NNC(=O)c2cc3cc4ccccc4nc3s2)cc1 the results were CDK5 inh inactive, ALR H2O2 inh inactive, Mot1-301 SUMO 553, Glyco luc inh inactive, NSD2 HMT inh inactive and Yeast Mot1 SUMO inactive.
Screening Cc1nn(-c2ccccc2)c(N)c1N=Nc1cccc(S(=O)(=O)N2CCOCC2)c1 returned Casp6 inh inactive, CDK5 inh inactive, ALR H2O2 inh inactive, Mot1-301 SUMO 386.7, Glyco luc inh inactive, NSD2 HMT inh inactive and Yeast Mot1 SUMO inactive.
Cc1ccc(OCCCCNC(C)(C)C)c([N+](=O)[O-])c1 was read as CDK5 inh inactive, ALR H2O2 inh inactive, Mot1-301 SUMO inactive, Glyco luc inh inactive and NSD2 HMT inh inactive.
Screening Cc1c(NC(=O)CN2CC(C)OC(C)C2)c(=O)n(-c2ccccc2)n1C (configuration not stated) returned Casp6 inh inactive, CDK5 inh inactive, ALR H2O2 inh inactive, Mot1-301 SUMO inactive, Glyco luc inh inactive and NSD2 HMT inh inactive.
Screening Cc1ccc(C)c(S(=O)(=O)N2CCN(C(=O)CSc3ccccc3)CC2)c1 returned Casp6 inh inactive, CDK5 inh inactive, ALR H2O2 inh inactive, Mot1-301 SUMO inactive, Glyco luc inh inactive and NSD2 HMT inh inactive.
